According to paper PMC7862700, “An all-to-all approach to the identification of sequence-specific readers for epigenetic DNA modifications on cytosine”:

Assays:
Assay in all cases: DAPPL (digital affinity profiling via proximity ligation, sequencing); 10 mM Tris-HCl pH 7.5, 50 mM NaCl, 1 mM DTT, 4% glycerol, room temperature, 30 min; GST-TFs on glutathione beads, 16-mer random dsDNA library, 0.1% formaldehyde crosslink after washing; high values mean tight binding
Conditions in all cases: protein: recombinant; tags: N-terminal GST; dsDNA, one strand shown
ELK3 = biological target: T1, ELK3 (Homo sapiens, UniProt P41970 1-407)
T1 sequence: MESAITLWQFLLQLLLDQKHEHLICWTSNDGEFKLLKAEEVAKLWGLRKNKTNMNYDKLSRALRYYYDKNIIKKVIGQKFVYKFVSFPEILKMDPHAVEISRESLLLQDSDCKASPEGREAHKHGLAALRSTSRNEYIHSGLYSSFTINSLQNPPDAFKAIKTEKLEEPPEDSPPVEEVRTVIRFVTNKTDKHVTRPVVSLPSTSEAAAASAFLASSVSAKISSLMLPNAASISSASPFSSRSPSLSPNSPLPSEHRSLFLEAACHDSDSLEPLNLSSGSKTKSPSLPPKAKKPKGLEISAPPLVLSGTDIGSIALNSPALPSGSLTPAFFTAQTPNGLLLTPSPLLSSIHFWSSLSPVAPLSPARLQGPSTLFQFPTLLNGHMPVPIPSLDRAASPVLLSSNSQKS
Procedure, shortened: (§1)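 A tag-only sample was pooled with DNA-barcoded human transcription factors that had been expressed in yeast as GST fusions and captured on glutathione beads. The pools were incubated for 30 min at room temperature with 200 nmole of a random double-stranded 16-mer DNA library in Tris/NaCl/DTT/glycerol buffer, then washed, crosslinked with 0.1% formaldehyde, proximity-ligated (BsaI/T4 ligase, 1 h, 37 °C), PCR-amplified and sequenced on an Illumina NextSeq500. Binding signal is each hexamer's read frequency for a factor divided by its frequency for the tag-only sample.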

SPIC = biological target: T2, SPIC (Homo sapiens, UniProt Q8N5J4 1-248)
T2 sequence: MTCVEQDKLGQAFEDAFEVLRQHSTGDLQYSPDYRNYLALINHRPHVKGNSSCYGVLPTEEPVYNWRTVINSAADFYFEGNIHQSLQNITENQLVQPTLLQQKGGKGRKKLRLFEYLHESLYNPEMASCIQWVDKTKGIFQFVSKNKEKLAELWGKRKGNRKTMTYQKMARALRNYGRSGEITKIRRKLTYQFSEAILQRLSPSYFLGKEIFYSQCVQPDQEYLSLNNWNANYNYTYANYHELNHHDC
Procedure, shortened: as §1

ELK4 = biological target: T3, ELK4 (Homo sapiens, UniProt P28324-2 1-405)
T3 sequence: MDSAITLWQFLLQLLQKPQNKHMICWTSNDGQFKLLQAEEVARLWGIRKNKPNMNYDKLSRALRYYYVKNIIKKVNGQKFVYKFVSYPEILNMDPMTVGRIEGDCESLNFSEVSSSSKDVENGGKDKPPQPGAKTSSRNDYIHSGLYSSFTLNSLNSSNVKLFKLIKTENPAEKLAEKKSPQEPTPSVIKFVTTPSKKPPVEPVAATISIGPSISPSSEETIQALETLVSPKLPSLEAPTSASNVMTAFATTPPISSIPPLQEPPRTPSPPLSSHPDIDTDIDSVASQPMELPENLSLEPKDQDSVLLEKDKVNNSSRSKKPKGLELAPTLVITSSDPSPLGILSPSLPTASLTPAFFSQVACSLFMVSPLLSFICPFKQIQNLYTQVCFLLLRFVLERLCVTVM
Procedure, shortened: as §1

SPDEF = biological target: T4, SPDEF (Homo sapiens, UniProt O95238 1-335)
T4 sequence: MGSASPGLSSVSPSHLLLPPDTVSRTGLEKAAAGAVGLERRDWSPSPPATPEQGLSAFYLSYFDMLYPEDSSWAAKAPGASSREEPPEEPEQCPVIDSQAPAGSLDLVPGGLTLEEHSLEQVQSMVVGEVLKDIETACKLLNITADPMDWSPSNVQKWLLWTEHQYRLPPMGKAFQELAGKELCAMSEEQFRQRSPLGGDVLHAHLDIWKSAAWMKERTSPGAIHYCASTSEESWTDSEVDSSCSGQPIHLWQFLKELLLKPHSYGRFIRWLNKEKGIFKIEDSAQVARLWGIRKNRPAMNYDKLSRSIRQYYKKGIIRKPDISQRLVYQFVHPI
Procedure, shortened: as §1

ELF5 = biological target: T5, ELF5 (Homo sapiens, UniProt Q9UKW6-2 1-255)
T5 sequence: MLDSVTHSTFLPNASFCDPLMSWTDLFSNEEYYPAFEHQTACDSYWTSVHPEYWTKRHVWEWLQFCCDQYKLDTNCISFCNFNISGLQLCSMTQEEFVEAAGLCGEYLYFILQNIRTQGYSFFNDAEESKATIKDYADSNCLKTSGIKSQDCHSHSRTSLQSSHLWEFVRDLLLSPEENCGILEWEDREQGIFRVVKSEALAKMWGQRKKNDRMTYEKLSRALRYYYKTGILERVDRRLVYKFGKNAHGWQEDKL
Procedure, shortened: as §1

CRX = CRX (Homo sapiens, UniProt O43186 1-299)
Procedure, shortened: as §1

Sequence of CRX (O43186 whole entry): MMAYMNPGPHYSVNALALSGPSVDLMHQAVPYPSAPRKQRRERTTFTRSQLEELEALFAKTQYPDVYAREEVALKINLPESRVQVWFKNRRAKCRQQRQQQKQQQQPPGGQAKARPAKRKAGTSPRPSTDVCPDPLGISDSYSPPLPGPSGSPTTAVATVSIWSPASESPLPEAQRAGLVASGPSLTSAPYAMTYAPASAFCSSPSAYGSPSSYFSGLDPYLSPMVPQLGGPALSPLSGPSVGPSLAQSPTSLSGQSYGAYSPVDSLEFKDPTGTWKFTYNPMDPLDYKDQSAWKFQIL

Row | Sequence | binding signal (ELK3) | binding signal (SPIC) | binding signal (ELK4) | binding signal (SPDEF) | binding signal (ELF5) | binding signal (CRX)
1 | TCGCTG | 1.23 fold enrichment (6-mer frequency, TF over GST control) | 1.19 fold enrichment (6-mer frequency, TF over GST control) | 1.15 fold enrichment (6-mer frequency, TF over GST control) |  |  | 
2 | GCTGCG | 1.04 fold enrichment (6-mer frequency, TF over GST control) | 1.08 fold enrichment (6-mer frequency, TF over GST control) |  | 1.02 fold enrichment (6-mer frequency, TF over GST control) | 1.04 fold enrichment (6-mer frequency, TF over GST control) | 
3 | CCCCGT | 1.09 fold enrichment (6-mer frequency, TF over GST control) | 1.05 fold enrichment (6-mer frequency, TF over GST control) |  | 1 fold enrichment (6-mer frequency, TF over GST control) | 1.06 fold enrichment (6-mer frequency, TF over GST control) | 
4 | CGTCGC | 1.09 fold enrichment (6-mer frequency, TF over GST control) | 1.07 fold enrichment (6-mer frequency, TF over GST control) |  | 1.24 fold enrichment (6-mer frequency, TF over GST control) | 1.19 fold enrichment (6-mer frequency, TF over GST control) | 
5 | ATACCG | 1.15 fold enrichment (6-mer frequency, TF over GST control) | 1.05 fold enrichment (6-mer frequency, TF over GST control) | 1.04 fold enrichment (6-mer frequency, TF over GST control) | 1.19 fold enrichment (6-mer frequency, TF over GST control) | 1.13 fold enrichment (6-mer frequency, TF over GST control) | 
6 | CAGCTA | 1.02 fold enrichment (6-mer frequency, TF over GST control) | 1.07 fold enrichment (6-mer frequency, TF over GST control) | 1.16 fold enrichment (6-mer frequency, TF over GST control) |  |  | 1.05 fold enrichment (6-mer frequency, TF over GST control)
7 | AACTGA | 1.06 fold enrichment (6-mer frequency, TF over GST control) | 1.37 fold enrichment (6-mer frequency, TF over GST control) |  |  | 1.01 fold enrichment (6-mer frequency, TF over GST control) | 
8 | AAACCG | 1.09 fold enrichment (6-mer frequency, TF over GST control) | 1.05 fold enrichment (6-mer frequency, TF over GST control) |  | 1.11 fold enrichment (6-mer frequency, TF over GST control) | 1.02 fold enrichment (6-mer frequency, TF over GST control) | 
9 | GTGTCC | 1.05 fold enrichment (6-mer frequency, TF over GST control) | 1.2 fold enrichment (6-mer frequency, TF over GST control) |  | 1.34 fold enrichment (6-mer frequency, TF over GST control) | 1.1 fold enrichment (6-mer frequency, TF over GST control) | 
10 | ACCGCA | 1.19 fold enrichment (6-mer frequency, TF over GST control) |  | 1.05 fold enrichment (6-mer frequency, TF over GST control) | 1.13 fold enrichment (6-mer frequency, TF over GST control) | 1.1 fold enrichment (6-mer frequency, TF over GST control) | 1.01 fold enrichment (6-mer frequency, TF over GST control)
11 | ATGGCG | 1.01 fold enrichment (6-mer frequency, TF over GST control) | 1.16 fold enrichment (6-mer frequency, TF over GST control) |  | 1.02 fold enrichment (6-mer frequency, TF over GST control) | 1.01 fold enrichment (6-mer frequency, TF over GST control) | 
12 | GCTTGT | 1.12 fold enrichment (6-mer frequency, TF over GST control) | 1.26 fold enrichment (6-mer frequency, TF over GST control) |  |  | 1.05 fold enrichment (6-mer frequency, TF over GST control) | 
13 | GCAATT | 1.05 fold enrichment (6-mer frequency, TF over GST control) |  | 1.01 fold enrichment (6-mer frequency, TF over GST control) | 1.06 fold enrichment (6-mer frequency, TF over GST control) | 1.08 fold enrichment (6-mer frequency, TF over GST control) | 
14 | TGCCGG | 1.02 fold enrichment (6-mer frequency, TF over GST control) | 1.09 fold enrichment (6-mer frequency, TF over GST control) |  | 1.21 fold enrichment (6-mer frequency, TF over GST control) | 1.09 fold enrichment (6-mer frequency, TF over GST control) | 
15 | ATAGCG | 1.05 fold enrichment (6-mer frequency, TF over GST control) | 1.03 fold enrichment (6-mer frequency, TF over GST control) |  |  |  | 
16 | ACATAG | 1.07 fold enrichment (6-mer frequency, TF over GST control) | 1.02 fold enrichment (6-mer frequency, TF over GST control) |  | 1 fold enrichment (6-mer frequency, TF over GST control) | 1.02 fold enrichment (6-mer frequency, TF over GST control) | 
17 | ACGGTT |  | 1.04 fold enrichment (6-mer frequency, TF over GST control) |  | 1.04 fold enrichment (6-mer frequency, TF over GST control) | 1.05 fold enrichment (6-mer frequency, TF over GST control) | 
18 | AGTAAC | 1.01 fold enrichment (6-mer frequency, TF over GST control) | 1.07 fold enrichment (6-mer frequency, TF over GST control) |  |  | 1.09 fold enrichment (6-mer frequency, TF over GST control) | 
19 | AGTGTA |  | 1.19 fold enrichment (6-mer frequency, TF over GST control) |  |  |  | 
20 | ACTAGG |  | 1.21 fold enrichment (6-mer frequency, TF over GST control) | 1.03 fold enrichment (6-mer frequency, TF over GST control) | 1.1 fold enrichment (6-mer frequency, TF over GST control) | 1 fold enrichment (6-mer frequency, TF over GST control) | 
21 | TGGGTA | 1.12 fold enrichment (6-mer frequency, TF over GST control) | 1.03 fold enrichment (6-mer frequency, TF over GST control) | 1.02 fold enrichment (6-mer frequency, TF over GST control) |  |  | 
22 | GGTATG |  | 1.22 fold enrichment (6-mer frequency, TF over GST control) | 1.09 fold enrichment (6-mer frequency, TF over GST control) | 1.02 fold enrichment (6-mer frequency, TF over GST control) |  | 
23 | TTGGCG |  | 1.09 fold enrichment (6-mer frequency, TF over GST control) |  |  |  | 
24 | AGTGGT | 1.15 fold enrichment (6-mer frequency, TF over GST control) | 1.22 fold enrichment (6-mer frequency, TF over GST control) | 1.1 fold enrichment (6-mer frequency, TF over GST control) |  | 1.14 fold enrichment (6-mer frequency, TF over GST control) | 
25 | GTTGTA |  | 1.01 fold enrichment (6-mer frequency, TF over GST control) |  | 1.04 fold enrichment (6-mer frequency, TF over GST control) |  | 
26 | CCCCCC | 1.12 fold enrichment (6-mer frequency, TF over GST control) |  | 1.23 fold enrichment (6-mer frequency, TF over GST control) | 1.08 fold enrichment (6-mer frequency, TF over GST control) | 1.09 fold enrichment (6-mer frequency, TF over GST control) | 
27 | GCCTGC | 1.08 fold enrichment (6-mer frequency, TF over GST control) |  | 1.18 fold enrichment (6-mer frequency, TF over GST control) | 1.02 fold enrichment (6-mer frequency, TF over GST control) | 1.09 fold enrichment (6-mer frequency, TF over GST control) | 
28 | ACTGTA | 1.04 fold enrichment (6-mer frequency, TF over GST control) | 1.24 fold enrichment (6-mer frequency, TF over GST control) | 1.08 fold enrichment (6-mer frequency, TF over GST control) | 1.02 fold enrichment (6-mer frequency, TF over GST control) | 1.07 fold enrichment (6-mer frequency, TF over GST control) | 
29 | TGGTGG | 1.22 fold enrichment (6-mer frequency, TF over GST control) | 1.03 fold enrichment (6-mer frequency, TF over GST control) | 1.04 fold enrichment (6-mer frequency, TF over GST control) | 1.02 fold enrichment (6-mer frequency, TF over GST control) |  | 
